# Data as given in the supplement of paper PMC10037445.
# Whole data set: some 2,900 compounds, median “NF-kB SEAP reporter activity, fold change vs agonist alone” near 0.99, cut for the highest 2% near 2.6. The list comes from a sample in which the highest values are over-represented; it also holds similar structures and randomly drawn compounds.
# Key:
# RAW-Dual [1] = test: NF-kB SEAP reporter activity, fold change vs agonist alone; higher = enhanced NF-kB activity
# Procedure, shortened: (§1)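 RAW-Dual macrophages were seeded in DMEM at 50,000 cells/well in 384-well plates, given 50 nL of library stock by pin tool, and given a PRR agonist 1 h later. Plates were held at 37 °C, 5% CO2 for 20 hours, after which supernatant was read for IRF by QuantiLuc luminescence and for NF-κB by QuantiBlue absorbance at 620 nm. Reporter activity is expressed as fold change over wells that received agonist alone. A well was called cytotoxic when IncuCyte confluency fell below 70% of agonist controls in both mask sets.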
# RAW-Dual [2] = test: NF-kB SEAP reporter activity, fold change vs agonist alone; cytotoxicity flag (confluency mask): not cytotoxic; higher = enhanced NF-kB activity
# Procedure, shortened: as §1
# RAW-Dual [3] = test: NF-kB SEAP reporter activity, fold change vs agonist alone; cytotoxicity flag (confluency mask): cytotoxic (confluency <70% of control); higher = enhanced NF-kB activity
# Procedure, shortened: as §1
# [4] = library stock concentration (final ~1000-fold dilution): 10 mM, cytotoxicity flag (confluency mask): not cytotoxic, agonist: Imiquimod (TLR7) […]
# [5] = library stock concentration (final ~1000-fold dilution): 10 mM, cytotoxicity flag (confluency mask): not cytotoxic, agonist: MPLA (TLR4) […]
# [6] = agonist: ODN 1826 (TLR9) 0.5 ug/mL
# [7] = agonist: Pam2CSK4 (TLR2/6) 0.1 ug/mL
# [8] = agonist: Pam3CSK4 (TLR2/1) 0.1 ug/mL
# [9] = library stock concentration (final ~1000-fold dilution): 10 mM, cytotoxicity flag (confluency mask): cytotoxic (confluency <70% of control), agonist: Imiquimod (TLR7) […]
# [10] = library stock concentration (final ~1000-fold dilution): 10 mM, cytotoxicity flag (confluency mask): cytotoxic (confluency <70% of control), agonist: MPLA (TLR4) […]
# [11] = library stock concentration (final ~1000-fold dilution): 10 mM water, cytotoxicity flag (confluency mask): not cytotoxic, agonist: Imiquimod (TLR7) […]
# [12] = library stock concentration (final ~1000-fold dilution): 10 mM water, cytotoxicity flag (confluency mask): not cytotoxic, agonist: MPLA (TLR4) […]
structure (smiles),measurement,setting,value
O=C(Oc1cc(S(=O)(=O)c2ccccc2)ccc1[N+](=O)[O-])c1ccc(Cl)cc1,NF-kB SEAP reporter activity,RAW-Dual [1]; [4],1.32
same,NF-kB SEAP reporter activity,RAW-Dual [1]; [5],2.59
O=C(Nc1ccccc1C(=O)O)c1cc(S(=O)(=O)c2ccccc2)ccc1Cl (library stock concentration (final ~1000-fold dilution): 10 mM),NF-kB SEAP reporter activity,RAW-Dual [2]; agonist: LPS (TLR4) 0.1 ug/mL,1.19
same,NF-kB SEAP reporter activity,RAW-Dual [2]; [6],0.999
same,NF-kB SEAP reporter activity,RAW-Dual [2]; [7],1.09
same,NF-kB SEAP reporter activity,RAW-Dual [2]; [8],1.13
O=C(Oc1coc(CSc2ncccn2)cc1=O)c1ccc([N+](=O)[O-])cc1,NF-kB SEAP reporter activity,RAW-Dual [1]; [4],0.717
same,NF-kB SEAP reporter activity,RAW-Dual [1]; [5],1.01
COCCOc1cc(F)c2c(Nc3ccc(NC(=O)Cn4cc(C(C)C)nn4)cc3)ncnc2c1 (library stock concentration (final ~1000-fold dilution): 10 mM),NF-kB SEAP reporter activity,RAW-Dual [2]; agonist: LPS (TLR4) 0.1 ug/mL,1.36
same,NF-kB SEAP reporter activity,RAW-Dual [2]; [6],0.989
same,NF-kB SEAP reporter activity,RAW-Dual [2]; [7],1.16
same,NF-kB SEAP reporter activity,RAW-Dual [2]; [8],1.24
COCCOc1cc(F)c2c(Nc3ccc(NC(=O)Cn4cc(C(C)C)nn4)cc3)ncnc2c1,NF-kB SEAP reporter activity,RAW-Dual [1]; [4],1.14
same,NF-kB SEAP reporter activity,RAW-Dual [1]; [5],1.01
CC(C)c1cnn2c(NCc3ccccc3)cc(NCCCCCCN)nc12.Cl,NF-kB SEAP reporter activity,RAW-Dual [1]; [9],2.18
same,NF-kB SEAP reporter activity,RAW-Dual [1]; [10],0.882
CC(C)c1cnn2c(NCc3ccccc3)cc(NCCCCCCN)nc12.Cl (library stock concentration (final ~1000-fold dilution): 10 mM),NF-kB SEAP reporter activity,RAW-Dual [3]; agonist: LPS (TLR4) 0.1 ug/mL,0.271
same,NF-kB SEAP reporter activity,RAW-Dual [3]; [6],0.234
same,NF-kB SEAP reporter activity,RAW-Dual [3]; [7],1.08
same,NF-kB SEAP reporter activity,RAW-Dual [3]; [8],1.5
COc1ccccc1S(=O)(=O)Nc1ccc2c(c1)CN(C)C(=O)N2 (library stock concentration (final ~1000-fold dilution): 10 mM),NF-kB SEAP reporter activity,RAW-Dual [2]; agonist: LPS (TLR4) 0.1 ug/mL,3.81
same,NF-kB SEAP reporter activity,RAW-Dual [2]; [6],2.25
same,NF-kB SEAP reporter activity,RAW-Dual [2]; [7],0.457
same,NF-kB SEAP reporter activity,RAW-Dual [2]; [8],1.4
COc1cc2c(cc1NS(=O)(=O)c1ccc(Br)cc1C)n(C)c(=O)n2C (library stock concentration (final ~1000-fold dilution): 10 mM),NF-kB SEAP reporter activity,RAW-Dual [2]; agonist: LPS (TLR4) 0.1 ug/mL,1.73
same,NF-kB SEAP reporter activity,RAW-Dual [2]; [6],1.23
same,NF-kB SEAP reporter activity,RAW-Dual [2]; [7],0.828
same,NF-kB SEAP reporter activity,RAW-Dual [2]; [8],1.08
COc1ccccc1N1CCN(CCCNc2cc(=O)n(C)c(=O)n2C)CC1.Cl,NF-kB SEAP reporter activity,RAW-Dual [1]; [4],1.18
same,NF-kB SEAP reporter activity,RAW-Dual [1]; [5],0.935
COc1ccccc1N1CCN(CCCNc2cc(=O)n(C)c(=O)n2C)CC1.Cl (library stock concentration (final ~1000-fold dilution): 10 mM),NF-kB SEAP reporter activity,RAW-Dual [2]; agonist: LPS (TLR4) 0.1 ug/mL,1.02
same,NF-kB SEAP reporter activity,RAW-Dual [2]; [6],0.978
same,NF-kB SEAP reporter activity,RAW-Dual [2]; [7],1.06
same,NF-kB SEAP reporter activity,RAW-Dual [2]; [8],1.17
COc1cc2c(cc1NS(=O)(=O)c1ccc(Br)cc1C)n(C)c(=O)n2C,NF-kB SEAP reporter activity,RAW-Dual [1]; [4],0.973
same,NF-kB SEAP reporter activity,RAW-Dual [1]; [5],1.39
COc1ccccc1S(=O)(=O)Nc1ccc2c(c1)CN(C)C(=O)N2,NF-kB SEAP reporter activity,RAW-Dual [1]; [4],2.14
same,NF-kB SEAP reporter activity,RAW-Dual [1]; [5],2.51
CN1C(=N)NC(C)(c2cc(NC(=O)c3ccc(F)cn3)ccc2F)CS1(=O)=O (stereo not given),NF-kB SEAP reporter activity,RAW-Dual [1]; [4],0.847
same,NF-kB SEAP reporter activity,RAW-Dual [1]; [5],0.931
CN1C(=N)NC(C)(c2cc(NC(=O)c3ccc(F)cn3)ccc2F)CS1(=O)=O (stereo not given) (library stock concentration (final ~1000-fold dilution): 10 mM),NF-kB SEAP reporter activity,RAW-Dual [2]; agonist: LPS (TLR4) 0.1 ug/mL,0.906
same,NF-kB SEAP reporter activity,RAW-Dual [2]; [6],0.673
same,NF-kB SEAP reporter activity,RAW-Dual [2]; [7],0.747
same,NF-kB SEAP reporter activity,RAW-Dual [2]; [8],0.657
O=C(O)CN1C(=O)c2cccc3cccc(c23)C1=O,NF-kB SEAP reporter activity,RAW-Dual [1]; [4],0.931
same,NF-kB SEAP reporter activity,RAW-Dual [1]; [5],1.03
O=C(CCCCCN1C(=O)c2cccc3cccc(c23)C1=O)NO (library stock concentration (final ~1000-fold dilution): 10 mM),NF-kB SEAP reporter activity,RAW-Dual [3]; agonist: LPS (TLR4) 0.1 ug/mL,3.67
same,NF-kB SEAP reporter activity,RAW-Dual [3]; [6],2.57
same,NF-kB SEAP reporter activity,RAW-Dual [3]; [7],1.28
same,NF-kB SEAP reporter activity,RAW-Dual [3]; [8],2.06
COc1ccc(-n2c(SCCCN3C(=O)c4cccc5cccc(c45)C3=O)nnc2-c2ccncc2)cc1,NF-kB SEAP reporter activity,RAW-Dual [1]; [4],1.08
same,NF-kB SEAP reporter activity,RAW-Dual [1]; [5],1.32
O=C(O)CN1C(=O)c2cccc3cccc(c23)C1=O (library stock concentration (final ~1000-fold dilution): 10 mM),NF-kB SEAP reporter activity,RAW-Dual [2]; agonist: LPS (TLR4) 0.1 ug/mL,0.89
same,NF-kB SEAP reporter activity,RAW-Dual [2]; [6],0.942
same,NF-kB SEAP reporter activity,RAW-Dual [2]; [7],1.03
same,NF-kB SEAP reporter activity,RAW-Dual [2]; [8],1.06
COc1ccc(-n2c(SCCCN3C(=O)c4cccc5cccc(c45)C3=O)nnc2-c2ccncc2)cc1 (library stock concentration (final ~1000-fold dilution): 10 mM),NF-kB SEAP reporter activity,RAW-Dual [2]; agonist: LPS (TLR4) 0.1 ug/mL,2.06
same,NF-kB SEAP reporter activity,RAW-Dual [2]; [6],1.17
same,NF-kB SEAP reporter activity,RAW-Dual [2]; [7],1.3
same,NF-kB SEAP reporter activity,RAW-Dual [2]; [8],2.18
O=C(CCCCCN1C(=O)c2cccc3cccc(c23)C1=O)NO,NF-kB SEAP reporter activity,RAW-Dual [1]; [9],1.51
same,NF-kB SEAP reporter activity,RAW-Dual [1]; [10],2.33
CCCCCOc1ccc(-c2cc(-c3ccc(C(=O)NC4CC(O)C(O)NC(=O)C5C(O)C(C)CN5C(=O)C(C(O)CC(N)=O)NC(=O)C(C(O)C(O)c5ccc(O)c(OS(=O)(=O)O)c5)NC(=O)C5CC(O)CN5C(=O)C(C(C)O)NC4=O)cc3)no2)cc1 (stereo not given),NF-kB SEAP reporter activity,RAW-Dual [1]; [11],0.949
same,NF-kB SEAP reporter activity,RAW-Dual [1]; [12],1.14
CCC(C)CC(C)CCCCCCCCC(=O)NC1CC(O)C(NCCN)NC(=O)C2C(O)CCN2C(=O)C(C(O)CCN)NC(=O)C(C(O)C(O)c2ccc(O)cc2)NC(=O)C2CC(O)CN2C(=O)C(C(C)O)NC1=O (stereo not given),NF-kB SEAP reporter activity,RAW-Dual [1]; [11],0.901
same,NF-kB SEAP reporter activity,RAW-Dual [1]; [12],0.866
CCCCCOc1ccc(-c2ccc(-c3ccc(C(=O)NC4CC(O)C(O)NC(=O)C5C(O)C(C)CN5C(=O)C(C(C)O)NC(=O)C(C(O)C(O)c5ccc(O)cc5)NC(=O)C5CC(O)CN5C(=O)C(C(C)O)NC4=O)cc3)cc2)cc1 (stereo not given),NF-kB SEAP reporter activity,RAW-Dual [1]; [9],1.67
same,NF-kB SEAP reporter activity,RAW-Dual [1]; [10],2.43
CCCCCOc1ccc(-c2ccc(-c3ccc(C(=O)NC4CC(O)C(O)NC(=O)C5C(O)C(C)CN5C(=O)C(C(C)O)NC(=O)C(C(O)C(O)c5ccc(O)cc5)NC(=O)C5CC(O)CN5C(=O)C(C(C)O)NC4=O)cc3)cc2)cc1 (stereo not given) (library stock concentration (final ~1000-fold dilution): 10 mM),NF-kB SEAP reporter activity,RAW-Dual [3]; agonist: LPS (TLR4) 0.1 ug/mL,3.72
same,NF-kB SEAP reporter activity,RAW-Dual [3]; [6],0.545
same,NF-kB SEAP reporter activity,RAW-Dual [3]; [7],1.28
same,NF-kB SEAP reporter activity,RAW-Dual [3]; [8],1.42
CCC(C)CC(C)CCCCCCCCC(=O)NC1CC(O)C(NCCN)NC(=O)C2C(O)CCN2C(=O)C(C(O)CCN)NC(=O)C(C(O)C(O)c2ccc(O)cc2)NC(=O)C2CC(O)CN2C(=O)C(C(C)O)NC1=O (stereo not given) (library stock concentration (final ~1000-fold dilution): 10 mM water),NF-kB SEAP reporter activity,RAW-Dual [2]; agonist: LPS (TLR4) 0.1 ug/mL,1.29
same,NF-kB SEAP reporter activity,RAW-Dual [2]; [6],1.08
same,NF-kB SEAP reporter activity,RAW-Dual [2]; [7],1.09
same,NF-kB SEAP reporter activity,RAW-Dual [2]; [8],0.968
CCCCCOc1ccc(-c2cc(-c3ccc(C(=O)NC4CC(O)C(O)NC(=O)C5C(O)C(C)CN5C(=O)C(C(O)CC(N)=O)NC(=O)C(C(O)C(O)c5ccc(O)c(OS(=O)(=O)O)c5)NC(=O)C5CC(O)CN5C(=O)C(C(C)O)NC4=O)cc3)no2)cc1 (stereo not given) (library stock concentration (final ~1000-fold dilution): 10 mM water),NF-kB SEAP reporter activity,RAW-Dual [2]; agonist: LPS (TLR4) 0.1 ug/mL,1.2
same,NF-kB SEAP reporter activity,RAW-Dual [2]; [6],1.05
same,NF-kB SEAP reporter activity,RAW-Dual [2]; [7],0.968
same,NF-kB SEAP reporter activity,RAW-Dual [2]; [8],1.09
